High-throughput results deposited in PubChem by several laboratories.
Hits are enriched below; roughly 5.4% of the tested compounds scored in any of these assays.
Calb FLC = affects C. albicans growth with fluconazole; C. albicans CaCi-2 (fluconazole-resistant clinical isolate) + fluconazole, Alamar Blue growth, 48 h; growth inhibition, % (concentration not given with the values); 300,000 tested, 0.57% active; AID 1979;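 active = growth inhibition above about 58% in most replicates, limit read from the data, passing the limit was not always enough; inconclusive = exactly half the replicates above a set limit; inactive = most replicates below a set limit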;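 also: all wells also contain fluconazole at 8 µg/ml as a sub-toxic cotreatment; 0% = median of DMSO wells and 100% = median of geldanamycin control wells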
CSC inhib = cancer stem cell inhibition; cancer stem cell-like cells viability, luminescence; inhibition, % at 7.5 µM; 300,000 tested, 1.1% active; AID 2717; in the data active = inhibition above about 75%; inconclusive = no clear call, values can overlap the other calls; tested in HMLE shEcad cells
ALR H2O2 inh = inhibitors of human sulfhydryl oxidase ALR; purified ALR, DTT oxidation, H2O2 HRP-luminol luminescence; inhibition, % (test concentration not listed); 290,000 tested, 3.8% active; AID 485317;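 active = mean replicate inhibition above about 79%, with every replicate also reaching it, limit read from the data; inconclusive = only one of the two criteria met; inactive = mean below limit and not every replicate reaching it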
Target sequence (P55789 whole entry, looked up): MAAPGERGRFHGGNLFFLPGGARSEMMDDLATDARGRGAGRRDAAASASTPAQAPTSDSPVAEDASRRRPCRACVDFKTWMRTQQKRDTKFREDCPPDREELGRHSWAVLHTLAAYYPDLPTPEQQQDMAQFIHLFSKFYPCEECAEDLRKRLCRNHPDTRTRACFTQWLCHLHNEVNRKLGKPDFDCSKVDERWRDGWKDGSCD
PP5 primary = PP5 (human) phosphatase inhibition; P53041; purified PP5c, OMFP substrate fluorescence; inhibition, % at 6.7 µM; 320,000 tested, 0.18% active; AID 1987;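 active = inhibition above the campaign's mean inhibition across all tested compounds plus 3 SD, cut at about 9.5% in these data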;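 also: 0% = DMSO only and 100% = 100 µM cantharidin control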
PP1 inh = blocks human PP1-alpha phosphatase, a PP5 counter-screen. purified PP1alpha, OMFP fluorescence. inhibition, % at 6.7 µM. 320,000 tested, 0.9% active;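 active = inhibition above the mean inhibition of all tested compounds plus 3 SD, computed separately for each screening campaign, cut at about 15% in these data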
Target sequence (P62136 whole entry, looked up): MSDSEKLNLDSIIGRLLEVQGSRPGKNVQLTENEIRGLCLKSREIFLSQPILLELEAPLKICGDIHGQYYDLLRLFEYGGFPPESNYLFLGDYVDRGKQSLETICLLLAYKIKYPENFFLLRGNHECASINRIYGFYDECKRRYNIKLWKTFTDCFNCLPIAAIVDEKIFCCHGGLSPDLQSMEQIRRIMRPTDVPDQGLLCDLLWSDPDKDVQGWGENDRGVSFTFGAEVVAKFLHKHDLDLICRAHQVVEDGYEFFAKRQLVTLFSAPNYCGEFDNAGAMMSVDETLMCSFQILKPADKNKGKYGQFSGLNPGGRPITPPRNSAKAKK
Numbers without * were called inactive; ? = inconclusive; · = no result shown.

SMILES	Calb FLC	CSC inhib	ALR H2O2 inh	PP5 primary	PP1 inh
CCOc1ccc(Cl)cc1CNc1nnnn1C	-6	-10	13	3	-1
O=C(Nc1ccccc1)N1CCC(C(=O)N(Cc2ccco2)Cc2cccs2)CC1	-13	-10	-4	3	-3
CCOc1cccc2cc(-c3csc(NC(=O)CCC(=O)N4CCC(C)CC4)n3)c(=O)oc12	-3	-13	0	0	-1
CCN(CC)c1cccc(OCC(=O)N2c3ccccc3CC2C)c1 (stereo not drawn)	·	·	98*	3	-4
O=C(CN1CCN(c2ccc(F)cc2)CC1)OCc1ccccc1	-17	-11	92*	1	-2
CN(C)c1ccc(Nc2nc(-c3cccnc3)cs2)cc1	4	7	95*	5	0
CCCCNc1c(-c2ccc(OC)c(Sc3ccc(OC)cc3)c2)nc2ccccn12	8	101*	4	1	9
O=C(Nc1ccccc1)Nc1ccc(Nc2ccccc2)cc1	-11	26	21	1	-2
CCOc1ccc(-n2c(Cc3cc(=O)[nH]c(=O)[nH]3)nnc2SC(C)C(=O)OC)cc1 (stereo not drawn)	-2	-16	93*	-1	-1
O=C(NCCCN1CCN(c2ccccc2)CC1)C1CCCN(c2ncnc3c2nc2n3CCCCC2)C1 (stereo not drawn)	-7	7	99*	0	-2
Cc1ccc(-c2csc(NC(=O)CSc3nc4ccccc4c(=O)n3CCCN(C)C)n2)cc1	27	15	99*	1	2
O=[N+]([O-])c1ccccc1N/N=C/c1cccc(O)c1O	29	86*	·	-1	5
CCn1nc(C)cc1C(=O)Sc1ccc(C)cc1	-3	0	98*	2	0
Cc1csc(Nc2ccccc2)[n+]1C	-20	-19	98*	2	2
Cc1cccc(CCNC(=O)COc2cc(=O)n(C)c3ccccc23)c1	3	0	-20	2	-1
O=C1CCCC2=C1C(c1ccc(O)c(O)c1)Nc1ccc3ccccc3c12 (stereo not drawn)	3	-7	98*	-1	-4
COc1ccccc1NS(=O)(=O)c1cccc(C(=O)NNC(=O)c2ccc(=O)[nH]c2)c1	·	-2	2	-1	-4
CC(=NCCCn1ccnc1)C1=C(O)c2ccccc2C1=O	13	-2	-3	-1	-3
CCc1nc(Nc2ccc(O)cc2)c2oc3ccccc3c2n1	18	21	93*	0	-2
Cc1ccccc1-c1nc(CS(=O)(=O)CC(=O)NCCc2ccccc2)c(C)o1	9	-5	-8	0	-4
CCN(CC)S(=O)(=O)c1ccc(N=Nc2c(C)[nH]n(C(N)=S)c2=O)cc1	-8	-4	95*	5	3
O=C(NCCCN1CCN(CCCNC(=O)c2cc([N+](=O)[O-])ccc2Cl)CC1)c1cc([N+](=O)[O-])ccc1Cl	6	10	-11	-2	5
Cc1ccccc1-c1nc(CS(=O)CC(=O)NCCCN(C)c2ccccc2)c(C)o1 (stereo not drawn)	-11	5	99*	2	-4
CCN(CCCNC(=O)C1CCC(=O)N1Cc1ccccc1Cl)c1cccc(C)c1 (stereo not drawn)	-3	1	99*	4	1
N#Cc1c(-c2ccccc2)nc(SCc2cccc(Cl)c2)[nH]c1=O	40	107*	·	0	17*
SMILES	Calb FLC	CSC inhib	ALR H2O2 inh	PP5 primary	PP1 inh
CCCC(=O)NCCc1nc2ccccc2n1CC(=O)c1ccccc1	1	·	-1	-2	-3
COc1ccc(-c2nc(CS(=O)CC(=O)NC(C)CCc3ccccc3)c(C)o2)cc1OC (stereo not drawn)	3	2	99*	0	6
CCN1CCCc2cc(CN(CCN3CCOCC3)C(=S)Nc3cccc(Cl)c3)ccc21	5	31	·	2	3
Cc1cnc(C(=O)OCC(=O)N(C)CC(=O)Nc2ccccc2Cl)cn1	1	-15	6	0	3
COc1ccc(-c2oc3c(CC=C(C)C)c(O[C@@H]4O[C@H](CO)[C@@H](O)[C@H](O)[C@H]4O)cc(O)c3c(=O)c2O[C@@H]2O[C@@H](C)[C@H](O)[C@@H](O)[C@H]2O)cc1	4	-2	17	1	-1
Cc1ccc(-c2ccc(CCC(=O)O)n2NC(=O)c2cccs2)cc1	10	-2	99*	2	0
COc1ccc(C(=O)c2ccc(N3CCOCC3)cc2)c(OC)c1	13	2	-1	2	-3
Cc1onc2c(=O)n(-c3ccccc3)nc(-c3ccccc3)c12	-7	-2	-5	-1	1
COc1ccccc1-c1nc(C(=O)NCC2CCCO2)cc2c1[nH]c1ccccc12 (stereo not drawn)	9	7	98*	5	1
Cc1cc(N)ccc1NC(=O)c1ccccc1	8	-7	98*	3	-3
CCOC(=O)c1c(CN2CCCCC2)n(C)c2cc(Br)c(O)c(CN(C)C)c12	7	-6	26	3	0
O=C(Cc1c[nH]c2ccccc12)N/N=C/c1ccc(F)cc1	?	-3	-3	-1	-1
COc1ccc(-c2nc(Cn3c(SCc4cccc(F)c4)nc4ccncc43)c(C)o2)cc1OC	2	82*	-10	1	1
C(=N\Nc1nc(-c2cccnc2)nc2ccccc12)/c1ccccc1	-2	-8	4	3	5
N#Cc1cc(C(=O)c2ccccc2O)cn(-c2nccs2)c1=O	11	21	97*	-4	-3
Cc1c(C#N)c(N=CN(C)C)c(C(=O)c2ccccc2)n1-c1ccccc1	-8	0	-2	2	1
O=C(CCN1CCCO1)N1CCCC(N2CCN(c3ccccc3F)CC2)C1 (stereo not drawn)	-12	8	-10	-1	3
CC1(C)Cc2ccccc2C2=NNC(=O)C2=N1	46	25	99*	0	-4
Cc1ccccc1OCC(O)CN1C(=O)c2ccccc2C1=O (stereo not drawn)	-10	0	-1	-1	1
C[n+]1cc(-c2ccccc2)n2c1CCCCC2	-1	·	-5	0	-2
Cc1cccc(C2CC3(CC(C)(C)NC(=S)N3)Oc3cc(O)ccc32)c1 (stereo not drawn)	80*	6	2	2	-2
O=C(Nc1cccc(S(=O)(=O)N2CCCC2)c1)C1CCCN1C(=O)c1cccs1 (stereo not drawn)	2	6	·	-1	0
O=C(Nc1ncc([N+](=O)[O-])s1)c1ccccc1Br	72	-10	97*	0	1
O=c1[nH]c(=S)[nH]nc1Cc1ccc(Cl)c(Cl)c1	91*	7	11	-2	2
Cc1cc(N2C(=O)C(O)=C(C(=O)c3ccco3)C2c2ccccc2F)no1 (stereo not drawn)	5	-10	17	0	5
SMILES	Calb FLC	CSC inhib	ALR H2O2 inh	PP5 primary	PP1 inh
CCOC(=O)C1=C(c2ccccc2)N=c2s/c(=C\c3cccc(O)c3)c(=O)n2C1c1cccs1 (stereo not drawn)	0	99*	-1	3	8
O=C(CSCC(=O)N1CCOCC1)Nc1nc(-c2ccc3c(c2)OCO3)cs1	-2	-13	97*	0	3
O=C(O)CN1C(=O)/C(=C\c2cc(Br)ccc2OCc2ccc([N+](=O)[O-])cc2)SC1=S	14	24	83*	-1	14
O=C1[C@@H]2[C@H](Cc3ccc(O)cc3)N[C@]3(C(=O)Nc4ccccc43)[C@@H]2C(=O)N1c1ccc(F)cc1	-3	·	?	4	-5
O=C(/C=C/c1ccc(Cl)cc1)N(Cc1ccccc1)c1ccccn1	?	·	-3	4	1
CCN1/C(=C2/SC(=S)NC2=O)Sc2ccccc21	?	3	91*	2	-2
S=c1[nH]nc2n1CCCN2	-2	-18	95*	0	-2
